# Source: PubChem BioAssay AID624202 (National Center for Advancing Translational Sciences (NCATS), 2012)
# Screen size: about 380,000 compounds; about 4,000 (1.1%) were called active. Where a call stands in place of a potency, no number is given. Not shown: some 3% with an inconclusive outcome. The call rests on the fitted dose curve; in most records, active means well fitted activation curve with a large enough effect; inconclusive means small, poorly fitted or top-dose-only effect; inactive means no such curve, though single readings can be large or run the other way. Only a selection was taken, and actives are over-represented in it overall.
# Assay: qHTS Assay to Identify Small Molecule Activators of BRCA1 Expression; further: nearly all actives have a fitted effect of over 80% in size
# Conditions: MCF7-BRCA1-FFLuc reporter, luminescence, 48 h; series mostly up to 46.1 µM
# Method in brief: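 48 h compound treatment of MCF7-BRCA1-FFLuc cells (phenol-red free MEM, 37 °C), then 15 min with luciferase substrate and luminescence imaging.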
# Potency means the concentration at half of the fitted maximal effect.
row,SMILES,Potency
1,CC(=O)Nc1cccc(-c2cnc3ccccc3n2)c1,3.98 µM (active)
2,Cc1ccc(C(=O)Nc2ccc(OCc3cc(=O)n4c(C)csc4n3)cc2)cc1,inactive
3,CCn1c(=O)c2cc(C(=O)NCCc3ccc(Cl)cc3)sc2c2ccccc21,inactive
4,Cc1ccc2c(c1)-c1c(cnn1CC(=O)Nc1ccccc1C#N)CO2,inactive
5,COc1cccc(C(=O)Nc2ccc3nc4n(c(=O)c3c2)CCCCC4)c1,4.47 µM (active)
6,CCn1c(SCC(=O)Nc2sc(C)c(C)c2C#N)nnc1C1CC1,inactive
7,COc1ccc(CCn2cc3c(c2-c2ccc(Br)cc2)c(=O)n(C)c(=O)n3C)cc1OC,inactive
8,C=CCn1c(SCc2nnc(-c3ccccc3)o2)nnc1C(O)c1ccccc1 (centres undefined),inactive
9,Cc1cc(C)c(NC(=O)CCc2c(C)nc3c(c(C)nn3C(C)(C)C)c2C)c(C)c1,inactive
10,O=C(Nc1cccc(F)c1)[C@@H]1CCCN1,inactive
11,CCCCOc1ccc(C(=O)NO)cc1,inactive
12,COc1ccc2c(c1)O/C(=C\c1ccccc1O)C2=O,12.6 µM (active)
13,CCOC(=O)c1ccc(NC(=O)c2csc3c2CCCCC3)cc1,inactive
14,COc1cccc(CNC(=O)c2n[nH]c3ccccc23)c1,11.2 µM (active)
15,CCN(CC)C(=O)CSc1nnc(-c2cccc(OC)c2)o1,11.2 µM (active)
16,Fc1cccc(Cl)c1COc1ccc(-c2nnco2)cc1,inactive
17,Cc1noc(C)c1CSCC(=O)Nc1nc2ccc(Oc3ccccc3)cc2s1,inactive
18,Cc1ccccc1C(=O)Nc1cc(C)c(O)c(-c2nc3ccccc3o2)c1,inactive
19,CCCCCCC1(C)NC(c2ccc3c(c2)OCO3)=CC(c2ccccc2O)N1 (centres undefined),inactive
20,CCc1ccc(CNC(=O)c2cc3c(=O)n(CC)c4ccccc4c3s2)cc1,inactive
21,CC1=C(C(=O)Nc2ccccc2)C(c2ccc(C)cc2)n2nc(SCc3ccccc3C)nc2N1 (centres undefined),inactive
22,O=C(OCc1cc(=O)n2nc(C3CC3)sc2n1)c1ccccc1Cl,inactive
23,CN(CCOc1ccc(CC2SC(=O)NC2=O)cc1)c1ccccn1 (centres undefined),inactive

row,SMILES,Potency
1,COc1ccc(CN2C(=O)C(NC(=O)c3cccc(C)c3)(C(F)(F)F)N=C2c2ccccc2)cc1 (centres undefined),inactive
2,CCS(=O)(=O)n1nc(-c2ccc(OC)cc2)nc1SC,inactive
3,O=C1CC(c2ccccc2)CC2=C1C(c1ccco1)n1nc(C(F)(F)F)nc1N2 (centres undefined),inactive
4,COc1ccccc1Cn1c(CO)nc2ccccc21,inactive
5,CCN1C(=O)/C(=C2\SC(N3CCCCC3)=NC2=O)c2ccccc21,10 µM (active)
6,Cc1ccc(S(=O)(=O)n2nc(-c3ccc(Cl)cc3)nc2NCc2ccccc2)cc1,inactive
7,O=C(Cc1cccc2ccccc12)NNC(=O)Nc1ccc(Cl)cc1,inactive
8,O=C(NC1CCCC1)c1cc(-c2ccccc2)on1,inactive
9,CCCCC(CC)CNC(=O)C1CCN(S(=O)(=O)c2cccc3nsnc23)CC1 (centres undefined),inactive
10,Cc1ccc(C)c(N2CCN(C(=O)CN3C(=O)COc4ccc(S(=O)(=O)N5CCCCCC5)cc43)CC2)c1,inactive
11,Cc1ccc(C(=O)Nc2nc3ccc(Cl)cc3s2)o1,0.891 µM (active)
12,CC1=C(C(=O)OCc2ccc(C)cc2)C(c2c(Cl)cccc2Cl)CC(=O)N1 (centres undefined),inactive
13,Cc1ccccc1-n1c(C)cc(/C=C2\NC(=O)NC2=O)c1C,10 µM (active)
14,Cc1nonc1C1CCCN1C(=O)c1cc(COc2cccc(C(F)(F)F)c2)on1 (centres undefined),inactive
15,CCc1ccccc1NS(=O)(=O)c1ccc2nc(-c3ccccc3)[nH]c2c1,inactive
16,C/C(N)=C(/C#N)C(=O)COC(=O)c1cc(-c2cccc(Br)c2)nc2ccccc12,inactive
17,COc1ccccc1CNS(=O)(=O)c1cc(C(=O)NCc2ccccn2)c(Cl)cc1Cl,inactive
18,CC(=O)c1cc(-c2ccccc2)n(CCC(=O)NC2CCCCCC2)c1C,inactive
19,Nc1ccc(N=Nc2ccccc2Cl)c(N)n1,3.55 µM (active)
20,COc1cc(Cl)c(C)cc1NC(=O)CN1CCCCCC1,inactive
21,CC(C)=CCc1c(O)c(CC=C(C)C)c2occ(-c3ccc(O)cc3)c(=O)c2c1O,inactive
22,O=C(Cn1c(=O)n(Cc2ccccc2)c(=O)c2sc3ccccc3c21)Nc1ccccc1F,inactive
23,Oc1ccc(Cl)cc1C1C=C(c2ccc3c(c2)OCO3)NC(c2c(F)cccc2Cl)N1 (centres undefined),inactive

row,SMILES,Potency
1,O=C(Nc1ccc(O)cc1)c1ccc(NC(=O)c2ccco2)cc1,3.16 µM (active)
2,CCc1ccc2nc(Nc3ncc(C(C)=O)c(C)n3)nc(C)c2c1,inactive
3,Cn1c(=O)c2c(nc(Oc3ccc(C#N)cc3)n2Cc2ccc(Cl)cc2Cl)n(C)c1=O,inactive
4,CCN(CC)C(=O)c1nc[nH]c1C(=O)N(C)Cc1ccccc1,inactive
5,O=C(NCCc1cccc(F)c1)C1CCCN(c2nc3ccccc3s2)C1 (centres undefined),inactive
6,Cc1cc(C)cc(-n2ccnc2SCC(=O)Nc2nc3ccccc3s2)c1,inactive
7,COc1ccc(C(=O)NCc2nnc(SCC(=O)Nc3cccc(OC)c3)o2)cc1,inactive
8,CC(=O)c1ccc(NC(=O)c2nc(-c3ccc(C)cc3)n3c2CCCCC3)cc1,inactive
9,Nc1c(C(=O)Nc2ccc3c(c2)OCCO3)nnn1Cc1ccccc1,4.47 µM (active)
10,CCc1ccccc1NC(=O)Cn1c(=O)n(CC2CCC(C(=O)NCCc3ccccc3)CC2)c(=O)c2ccccc21 (centres undefined),inactive
11,O=C(COc1ccccc1C(=O)Nc1ccccc1)Nc1cccc(F)c1,inactive
12,CCN1CCN(c2ccc(/C=C/c3ccnc4ccccc34)cc2)CC1,inactive
13,O=C(Nc1ccc([N+](=O)[O-])cc1)OCCc1ccccn1,2.82 µM (active)
14,C=CCNC(=O)c1ccc2nc(-c3ccco3)c(-c3ccco3)nc2c1,inactive
15,O=C(C1CCCN(S(=O)(=O)c2cccc3nonc23)C1)N1CCN(c2ccccc2F)CC1 (centres undefined),inactive
16,Cc1ccc(OCCSc2nc3ccc(NC(=O)COc4ccc(C)cc4)cc3s2)cc1,inactive
17,COc1ccc(-c2csc(Nc3cccc(C)n3)n2)cc1OC,2.82 µM (active)
18,COC(=O)c1ccc(Cn2c(SCC(=O)N(C)c3ccccc3)nc3ccccc32)cc1,inactive
19,CCCN(CCC)c1ccc(C(O)c2nnc(-c3ccccc3)o2)cc1 (centres undefined),inactive
20,COc1cc2nc(Cl)nc(NC3CC3)c2cc1OC,inactive
21,SCc1nc2ccc(Cl)cc2[nH]1,inactive
22,CCc1ccccc1NC(=O)c1cc(-c2ccc3c(c2)OCO3)on1,inactive
23,COc1ccc(Nc2ncc(C(=O)Nc3cc(C)ccc3OC)c3ccccc23)cc1,inactive
